Assay results taken from PubChem BioAssay (NCATS).
Activity calls are given as the source filed them. The call rests on the fitted dose curve; in most records, active means well fitted curve in the direction sought with a large enough effect; inconclusive means small, poorly fitted or top-dose-only effect, or another doubt; inactive means no such curve, though single readings can be large; an effect the other way counts as inactive or inconclusive.

Experiment: MultiTox-Fluor Cytotoxicity Assay - LYMP1-003 - Dead Cells (AID 961);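 further: cells exposed to compound for 16 h at 37 °C; nearly all actives have a fitted effect of over 70% in size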
Details: LYMP1-003 lymphoblastoid cells, dead-cell protease fluorescence; series mostly up to 92.2 µM; cytotoxicity (dead cells): at the top concentration
Method in brief: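 LYMP1-003 lymphoblastoid, 2500 cells/well, 5 hr settle then 16 hr cpd at 37 C; MultiTox-Fluor reagent 60 min RT; Ex/Em 485/520 dead-cell signal; norm. DMSO = 0%, 15 uM tetraoctylammonium bromide = 100%; Hill AC50.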

| Structure (SMILES) | cytotoxicity (dead cells) | Potency |
| --- | --- | --- |
| CCOP(=S)(OCC)SCSC(C)(C)C | 0.496% (inactive) |  |
| C=C(C)C#N | -13% (inactive) |  |
| CCSC(=O)Cl | -13.4% (inactive) |  |
| Cc1cccc([N+](=O)[O-])c1 | -17.3% (inactive) |  |
| Nc1c(Cl)c(Cl)nc(C(=O)O)c1Cl | -3.27% (inactive) |  |
| CC(C)(C)OOC(C)(C)C | 0.26% (inactive) |  |
| C=C(C)C(=O)OCC1CO1 (stereo not drawn) | 0.688% (inactive) |  |
| Cc1ccc([N+](=O)[O-])cc1C | -1.58% (inactive) |  |
| O=[N+]([O-])c1ccc(Cl)c(Cl)c1 | -3.85% (inactive) |  |
| C=CC(=C)C | -5.72% (inactive) |  |
| Cc1ccc2ccccc2c1 | -7.51% (inactive) |  |
| Nc1ccccc1Cl | -0.229% (inactive) |  |
| Clc1ccc2ccccc2c1 | 2.47% (inactive) |  |
| [O-][Br+2]([O-])O |  | inactive |
| Clc1nc(Cl)nc(Nc2ccccc2Cl)n1 | -7.3% (inactive) |  |
| OCC1CO1 (stereo not drawn) | -7.35% (inactive) |  |
| C=CCOC(=O)c1ccccc1N | -1.03% (inactive) |  |
| C=CC(N)=O |  | inactive |
| CC(C)(c1ccccc1)c1ccc(O)cc1 | 16.8% (inactive) |  |
| CCN(CC)c1ccccc1 | -6.9% (inactive) |  |

| Structure (SMILES) | cytotoxicity (dead cells) | Potency |
| --- | --- | --- |
| S=C=Nc1cccc2ccccc12 | -8.68% (inactive) |  |
| N#CCCCl |  | inactive |
| O=NN(CCO)CCO | -6.02% (inactive) |  |
| Cc1ccccc1N |  | inactive |
| C=CCOC(C)=O | -4.43% (inactive) |  |
| CCCC(=O)Cl | -3.73% (inactive) |  |
| NC(=S)Nc1ccccc1 |  | inactive |
| O=C(Cl)/C=C/C(=O)Cl | -16.6% (inactive) |  |
| C=C(Cl)Cl | -7.2% (inactive) |  |
| ClCBr | 1.22% (inactive) |  |
| COc1ccc(C=O)cc1OC | -11.5% (inactive) |  |
| C=CC(=O)OCC | -9.44% (inactive) |  |
| c1nc[nH]n1 | -9.46% (inactive) |  |
| c1ccc2c(c1)CCCC2 | -4.44% (inactive) |  |
| CCCSC(=O)Cl | -4.06% (inactive) |  |
| Clc1cccc(C(Cl)(Cl)Cl)n1 | -1.7% (inactive) |  |
| O=NN(c1ccccc1)c1ccccc1 | 1.52% (inactive) |  |
| C1CCC2CCCCC2C1 (stereo not drawn) | -4.36% (inactive) |  |
| CC(O)CCl (stereo not drawn) | -12.1% (inactive) |  |

Experiment: MultiTox-Fluor Cytotoxicity Assay - LYMP1-003 - Live Cells (AID 962);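 further: cells exposed to compound for 16 hours at 37 °C; 0% = DMSO only and full loss = 92 µM tetraoctylammonium bromide; cytotoxic hits lower the live-cell protease signal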
Details: LYMP1-003 lymphoblastoid cells, MultiTox-Fluor live-cell protease fluorescence; series mostly up to 92.2 µM; activity change, negative = fewer live cells: at the top concentration
Method in brief: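 Readout: live-cell fluorescence (Ex/Em=405/510) from GF-AFC cleavage after 60 min MultiTox-Fluor reagent at room temperature. Lymphoblastoid LYMP1-003 cells, 16 hr compound treatment, 37 C. Concentration-response fitted to standard Hill equation for AC50.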

| Structure (SMILES) | activity change, negative = fewer live cells | Potency |
| --- | --- | --- |
| Brc1ccccc1 | -3.98% (inactive) |  |
| CCOP(=S)(OCC)SCSC(C)(C)C | 0.42% (inactive) |  |
| C=C(C)C#N | -2.98% (inactive) |  |
| CCSC(=O)Cl | -6.25% (inactive) |  |
| Cc1cccc([N+](=O)[O-])c1 | -7.37% (inactive) |  |
| Nc1c(Cl)c(Cl)nc(C(=O)O)c1Cl | -3.7% (inactive) |  |
| CC(C)(C)OOC(C)(C)C | -1.93% (inactive) |  |
| C=C(C)C(=O)OCC1CO1 (stereo not drawn) | -4.83% (inactive) |  |
| Cc1ccc([N+](=O)[O-])cc1C | -8.25% (inactive) |  |
| O=[N+]([O-])c1ccc(Cl)c(Cl)c1 | -2.95% (inactive) |  |
| C=CC(=C)C | -3.79% (inactive) |  |
| Cc1ccc2ccccc2c1 | -1.66% (inactive) |  |
| Nc1ccccc1Cl | -4.93% (inactive) |  |
| Clc1ccc2ccccc2c1 | -4.6% (inactive) |  |
| Clc1nc(Cl)nc(Nc2ccccc2Cl)n1 | -5.99% (inactive) |  |
| OCC1CO1 (stereo not drawn) | -12% (inactive) |  |
| C=CCOC(=O)c1ccccc1N | -3.35% (inactive) |  |
| C=CC(N)=O |  | inactive |
| CC(C)(c1ccccc1)c1ccc(O)cc1 | 0.112% (inactive) |  |
| CCN(CC)c1ccccc1 | -0.916% (inactive) |  |

| Structure (SMILES) | activity change, negative = fewer live cells | Potency |
| --- | --- | --- |
| S=C=Nc1cccc2ccccc12 | -4.96% (inactive) |  |
| N#CCCCl |  | inactive |
| O=NN(CCO)CCO | -2.13% (inactive) |  |
| Cc1ccccc1N |  | inactive |
| C=CCOC(C)=O | 0.269% (inactive) |  |
| CCCC(=O)Cl | 0.68% (inactive) |  |
| NC(=S)Nc1ccccc1 |  | inactive |
| O=C(Cl)/C=C/C(=O)Cl | -10.6% (inactive) |  |
| C=C(Cl)Cl | -3.95% (inactive) |  |
| ClCBr | -5.69% (inactive) |  |
| COc1ccc(C=O)cc1OC | -2.23% (inactive) |  |
| C=CC(=O)OCC | -3.35% (inactive) |  |
| c1nc[nH]n1 | 0.568% (inactive) |  |
| c1ccc2c(c1)CCCC2 | -4.45% (inactive) |  |
| CCCSC(=O)Cl | -5.58% (inactive) |  |
| Clc1cccc(C(Cl)(Cl)Cl)n1 | -5.73% (inactive) |  |
| O=NN(c1ccccc1)c1ccccc1 | -1.26% (inactive) |  |
| C1CCC2CCCCC2C1 (stereo not drawn) | -3.29% (inactive) |  |
| CC(O)CCl (stereo not drawn) | -7.28% (inactive) |  |
